Reference: PubChem BioAssay (NCATS)
Several values for one entry are separate records, joined by “and”; a condition that tells them apart may be missing. Equal values may be shown once. Inconclusive results are not listed. Entries that show only a call come without a potency. A number with no mark means an inactive call. Activity calls are given as the source filed them. Calls follow the shape of the dose curve; as a rule, active = well fitted inhibition curve with a large enough effect; inconclusive = small, poorly fitted or top-dose-only effect; inactive = flat fitted curve, though single readings scatter.

Assays:
PC15 = assay: qHTS profiling for inhibitors of Plasmodium falciparum proliferation (AID 504749); also: potency is read from the fitted curve at half-maximal effect; conditions: P. falciparum in erythrocytes, SYBR Green DNA, 72 h; series mostly up to 28.7 µM
Outline: (§1)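 Infected RBCs, 0.3% parasitemia/2.5% Hct final; cpd 72 h, 37 C, 5% CO2; lysis buffer with saponin/triton/SYBR Green I, o/n RT dark; FI 485/535; norm. to artemisinin (0.29 uM) and DMSO.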

PC26 = assay: as above; conditions: P. falciparum in erythrocytes, SYBR Green DNA, 72 h; series mostly up to 28.7 µM
Outline: as §1

SC27B = assay: as above; conditions: P. falciparum in erythrocytes, SYBR Green DNA, 72 h; series mostly up to 28.7 µM
Outline: as §1

TAB109 = assay: as above; conditions: P. falciparum in erythrocytes, SYBR Green DNA, 72 h; series mostly up to 28.7 µM
Outline: as §1

TAB113 = assay: as above; conditions: P. falciparum in erythrocytes, SYBR Green DNA, 72 h; series mostly up to 28.7 µM
Outline: as §1

TAB165 = assay: as above; conditions: P. falciparum in erythrocytes, SYBR Green DNA, 72 h; series mostly up to 28.7 µM
Outline: as §1

KB-3-1 = assay: Cytotoxic Profiling of Annotated Libraries Using Quantitative High-Throughput Screening (AID 1296008); conditions: Five cell lines viability, CellTiter-Glo ATP luminescence, 48-72 h; max response: hits give low values; also: potency is read from the fitted curve at half-maximal effect
Outline: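 Cytotoxicity was measured as CellTiter-Glo ATP luminescence, read after 10 min at room temperature. Compound treatment of the cells lasted 48 or 72 hr at 37 degrees Celsius in a qHTS format.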

PAD = assay: qHTS profiling for inhibitors of Plasmodium falciparum proliferation (AID 504749); also: potency is read from the fitted curve at half-maximal effect; conditions: P. falciparum in erythrocytes, SYBR Green DNA, 72 h; series mostly up to 28.7 µM
Outline: as §1

PC49 = assay: as above; conditions: P. falciparum in erythrocytes, SYBR Green DNA, 72 h; series mostly up to 28.7 µM
Outline: as §1

W2 = assay: as above; conditions: P. falciparum in erythrocytes, SYBR Green DNA, 72 h; series mostly up to 28.7 µM
Outline: as §1

MCC-13 = assay: qHTS assay to identify novel small-molecules to repurpose for Merkel cell carcinoma treatment (AID 1296009); conditions: MCC and control cell lines, CellTiter-Glo viability, 72 h; series mostly up to 46 µM
Outline: (§2)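 72 hr, 37 degree celsius; NPC 8-pt / MIPE 11-pt dose response; compound pinned in DMSO; CellTiter-Glo, 10 min RT, luminescence; normalized to no-cell and DMSO controls.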

MCC-26 = assay: as above; conditions: MCC and control cell lines, CellTiter-Glo viability, 72 h; series mostly up to 46 µM
Outline: as §2

MKL-1 = assay: as above; conditions: MCC and control cell lines, CellTiter-Glo viability, 72 h; series mostly up to 46 µM
Outline: as §2

MKL-2 = assay: as above; conditions: MCC and control cell lines, CellTiter-Glo viability, 72 h; series mostly up to 46 µM
Outline: as §2
Also: nearly all actives have a fitted effect of over 60% in size.

## N=C(N)c1ccc(/C=C/c2ccc(C(=N)N)cc2O)cc1
PC15
  Potency: 12.6 µM (active)
PC26
  Potency: 8.49 µM (active)
SC27B
  Potency: 10 µM (active)
TAB109
  Potency: 17.8 µM (active)
TAB113
  Potency: 3.98 µM (active)
TAB165
  Potency: 4.47 µM (active)
KB-3-1
  max response: -19%

## O=C(O)CCC(=O)c1ccc(-c2ccccc2)cc1
PAD
  Potency: inactive
PC15
  Potency: inactive
PC26
  Potency: inactive
PC49
  Potency: inactive
SC27B
  Potency: inactive
TAB109
  Potency: inactive
TAB113
  Potency: inactive
TAB165
  Potency: inactive
W2
  Potency: inactive
MCC-13
  outcome: inactive
MCC-26
  outcome: inactive
MKL-1
  outcome: inactive
MKL-2
  outcome: inactive

## CN1CCCC(CN2c3ccccc3Sc3ccccc32)C1 (stereo not drawn)
PC49
  Potency: inactive
TAB109
  Potency: 11.2 µM (active)
TAB165
  Potency: 12.6 µM (active)
W2
  Potency: 3.38 µM (active)
KB-3-1
  max response: -10.2%

## CC(CN(C)C)CN1c2ccccc2Sc2ccc(C(F)(F)F)cc21 (stereo not drawn)
TAB165
  Potency: 12.6 µM (active)
W2
  Potency: 0.426 µM (active)
KB-3-1
  max response: -6.33%

## CCOc1cc(-c2nccc3cc(OC)c(OC)cc23)cc(OCC)c1OCC
TAB109
  Potency: inactive
W2
  Potency: 15.1 µM (active)
KB-3-1
  max response: -26.3%

## CC(C)O
PAD
  Potency: inactive
PC15
  Potency: inactive
PC26
  Potency: inactive
PC49
  Potency: inactive
SC27B
  Potency: inactive
TAB109
  Potency: inactive
TAB113
  Potency: inactive
TAB165
  Potency: inactive
W2
  Potency: inactive

## C=CC[N+]1([C@H]2C[C@H]3[C@@H]4CC[C@H]5C[C@H](O)[C@@H](N6CCOCC6)C[C@]5(C)[C@H]4CC[C@]3(C)[C@H]2OC(C)=O)CCCC1
PC15
  Potency: inactive
PC49
  Potency: inactive
TAB109
  Potency: 6.31 µM (active)
W2
  Potency: 5.36 µM (active)
KB-3-1
  max response: 7.82%

## CCN(CC)CCC(=O)N1c2ccccc2Sc2ccc(C(F)(F)F)cc21
PAD
  Potency: inactive
PC49
  Potency: inactive
SC27B
  Potency: inactive
TAB113
  Potency: inactive
TAB165
  Potency: inactive
W2
  Potency: 5.36 µM (active)
KB-3-1
  max response: 2.13%

## Cc1cc(-c2ccc(N=Nc3c(S(=O)(=O)O)cc4cc(S(=O)(=O)O)cc(N)c4c3O)c(C)c2)ccc1N=Nc1c(S(=O)(=O)O)cc2cc(S(=O)(=O)O)cc(N)c2c1O
PC15
  Potency: inactive
PC49
  Potency: inactive
SC27B
  Potency: inactive
TAB113
  Potency: inactive
TAB165
  Potency: 12.6 µM (active)
W2
  Potency: inactive
KB-3-1
  Potency: 9.2 µM (active)

## O=C(CCCN1CCC(C(=O)c2ccc(F)cc2)CC1)c1ccc(F)cc1
PAD
  Potency: inactive
SC27B
  Potency: inactive
TAB113
  Potency: inactive
W2
  Potency: 3.79 µM (active)
KB-3-1
  max response: 33.7%

## NC(=O)CC[C@@H]1NC(=O)[C@H](Cc2ccccc2)NC(=O)[C@H](Cc2ccc(O)cc2)NC(=O)[C@@H](N)CSSC[C@@H](C(=O)N2CCC[C@H]2C(=O)N[C@@H](CCCN=C(N)N)C(=O)NCC(N)=O)NC(=O)[C@H](CC(N)=O)NC1=O
PC15
  Potency: inactive
PC49
  Potency: inactive
SC27B
  Potency: inactive
W2
  Potency: 8.49 µM (active)
KB-3-1
  max response: 22.3% and -14.9%

## O=c1n(CC2CO2)c(=O)n(CC2CO2)c(=O)n1CC1CO1 (stereo not drawn)
PC15
  Potency: inactive
PC26
  Potency: inactive
PC49
  Potency: inactive
SC27B
  Potency: inactive
TAB113
  Potency: inactive
KB-3-1
  max response: 23%

## CSc1nc2cc(Oc3cccc(Cl)c3Cl)c(Cl)cc2[nH]1
PC15
  Potency: 8.91 µM (active)
PC26
  Potency: 5.36 µM (active)
PC49
  Potency: 12.6 µM (active)
SC27B
  Potency: 12.6 µM (active)
TAB109
  Potency: 7.94 µM (active)
TAB113
  Potency: 8.91 µM (active)
TAB165
  Potency: 7.94 µM (active)
W2
  Potency: 6.75 µM (active)
KB-3-1
  max response: -1.84%

## Cn1c(=O)c2c(ncn2CCOC(=O)C(C)(C)Oc2ccc(Cl)cc2)n(C)c1=O
PC15
  Potency: inactive
PC26
  Potency: inactive
PC49
  Potency: inactive
SC27B
  Potency: inactive
TAB113
  Potency: inactive
W2
  Potency: inactive
KB-3-1
  max response: -10.9%

## CC/C=C\C/C=C\C/C=C\CCCCCCCC(=O)O
PC15
  Potency: inactive
PC49
  Potency: inactive
SC27B
  Potency: inactive
TAB109
  Potency: inactive
TAB113
  Potency: inactive
W2
  Potency: inactive
KB-3-1
  max response: -1.86%
